{"source": "PubChem BioAssay AID585", "about": "(National Center for Advancing Translational Sciences (NCATS), 2007)", "note": "Out of some 71,000 compounds screened, about 1,300 (1.8%) were called active. Entries that show only a call come without a potency. The sample holds actives, similar compounds and a random draw of the others, so the mix is not that of the screen. Calls follow the shape of the full dose curve. Potency is read from the fitted curve at half-maximal effect.", "data": [{"molecular_target": "Beta-lactamase (Escherichia coli (strain K12)) (UniProt P00811)", "sequence (P00811 whole entry, looked up)": "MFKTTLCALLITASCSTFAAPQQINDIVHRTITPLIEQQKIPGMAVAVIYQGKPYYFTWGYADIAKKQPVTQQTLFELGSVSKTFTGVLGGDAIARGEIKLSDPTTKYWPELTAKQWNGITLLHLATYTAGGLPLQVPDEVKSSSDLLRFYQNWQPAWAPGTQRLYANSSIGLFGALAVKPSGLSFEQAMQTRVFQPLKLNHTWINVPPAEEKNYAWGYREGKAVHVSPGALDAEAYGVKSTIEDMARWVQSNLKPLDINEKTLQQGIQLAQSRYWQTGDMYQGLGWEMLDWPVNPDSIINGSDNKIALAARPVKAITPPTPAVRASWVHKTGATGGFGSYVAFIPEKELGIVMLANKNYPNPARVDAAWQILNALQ", "test": "Promiscuous and Specific Inhibitors of AmpC Beta-Lactamase (assay without detergent)", "conditions": "AmpC nitrocefin hydrolysis, absorbance 480 nm, no detergent; series mostly up to 28.7 µM", "procedure": "NIH Molecular Libraries Screening Centers Network [MLSCN]\nNIH Chemical Genomics Center [NCGC]\nPI Name: Shoichet, Brian K.\nThis aggregation profiling approach exploits the sensitivity of aggregate formation to detergent. Inhibition of b-lactamase is measured in the presence and absence of 0.01% Triton X-100. See Pubchem assay \"Promiscuous and Specific Inhibitors of AmpC Beta-Lactamase (assay with detergent)\" for related screen. Compounds that inhibit only in the absence of detergent are considered likely promiscuous aggregators.\nA screen of 1,030 compounds was performed in Brian Shoichet's lab in 96-well format. AmpC activity was measured by following the absorbance at 480 nm. Nitrocefin is a chromogenic substrate: while nitrocefin is yellow (lmax 390 nm), the product of its hydrolysis is red (lmax 486 nm, 17,000 M-1). AmpC beta lactamase was provided by Brian Shoichet and Brian Feng, UCSF.\nNCGC Assay Protocol Summary:\n20 mM phosphate buffer, pH 7.0\nTriton X-100: No Detergent screen: 0.0001%, Detergent screen: 0.01%.\nBuffer in columns 3 and 4 as negative control (no enzyme).\n5.3 nM AmpC in columns 1, 2, 5-48. Titration of UCSF compound 9 control (from 10 mM, then 1:2) pin-transferred to column 2. Column 1 is neutral (100% activity).\nSix uL of reagents were dispensed to 1536-well Greiner black clear bottom plates. Compounds and controls (23 nL) were transferred via Kalypsys PinTool. The plates were incubated for 15 min at room temperature, and then 2 uL of 800 uM solution of nitrocefin was added to start the reaction. The plates were immediately transferred to and read every 20 seconds for 4 min on ViewLux (Perkin-Elmer) High-throughput CCD imager using 480 nm absorbance protocol. During dispense, reagent bottles were kept submerged into 4 deg C water bath.\nKeywords: NIH Roadmap, MLSCN, MLI, MLSMR, qHTS, NCGC, AmpC Beta-Lactamase, Aggregation.", "values": [{"smiles": "Cc1nc(C)c(C(=O)Nc2cccc(C)c2C)o1", "Potency": "3.98 µM [single pt active] (active)"}, {"smiles": "COc1ccccc1N1CCN(c2nc3ccccc3n3nnnc23)CC1", "Potency": "inactive"}, {"smiles": "O=C(COc1ccc2oc3c(c2c1)CCCC3)Nc1ccccn1", "Potency": "inactive"}, {"smiles": "O=C(CCC(=O)OCC(F)(F)C(F)F)NCc1ccccc1", "Potency": "inactive"}, {"smiles": "O=C(CCN1C(=O)C2C3C=CC(C3)C2C1=O)Nc1ccccc1F", "note": "(centres undefined)", "Potency": "inactive"}, {"smiles": "Nc1c(C(=O)NCc2ccccc2)nnn1Cc1cccc(Cl)c1", "Potency": "inactive"}, {"smiles": "Cc1cccc(CC(=O)Nc2c3c(nn2-c2cccc(Cl)c2)CS(=O)C3)c1", "note": "(centres undefined)", "Potency": "inactive"}, {"smiles": "CN1CCC2(CC1)NC(=O)NC2=O", "Potency": "inactive"}, {"smiles": "O=C(CSc1nc2cc3c(cc2c(=O)n1CCC1=CCCCC1)OCO3)NCc1ccco1", "Potency": "12.6 µM (active)"}, {"smiles": "O=C(NCc1ccccn1)c1cc2ccccc2oc1=O", "Potency": "inactive"}, {"smiles": "CCOc1ccc(CCNC(=O)C2CCN(c3ccc(N4CCOCC4)nn3)CC2)cc1OCC", "Potency": "inactive"}, {"smiles": "O=C1CN(C(=O)COC(=O)C2CC(=O)N(Cc3ccco3)C2)c2ccccc2N1", "note": "(centres undefined)", "Potency": "inactive"}, {"smiles": "COc1ccc(C(CNC(=O)c2cccnc2SC)N2CCOCC2)cc1", "note": "(centres undefined)", "Potency": "inactive"}, {"smiles": "CC(=O)c1c(O)c(C)c(O)c(Cc2c(O)c3c(c(C(=O)/C=C\\c4ccccc4)c2O)OC(C)(C)C=C3)c1O", "Potency": "12.6 µM (active)"}, {"smiles": "C[N+]1(C)C2CC(OC(=O)C(CO)c3ccccc3)CC1[C@@H]1O[C@H]21", "note": "(some centres undefined)", "Potency": "inactive"}, {"smiles": "O=C(NC1CCCCC1)C1CCCN(S(=O)(=O)c2cccs2)C1", "note": "(centres undefined)", "Potency": "inactive"}, {"smiles": "CC(CNC(=O)c1ccc(Br)o1)NC(=O)c1ccc(Br)o1", "note": "(centres undefined)", "Potency": "inactive"}, {"smiles": "Cn1c(C(=O)N2CCC(C(N)=O)CC2)cc2c(=O)n(C)c3ccccc3c21", "Potency": "inactive"}, {"smiles": "CNC(=O)NCCN1CCCC1=O", "Potency": "inactive"}, {"smiles": "CCOC(=O)c1ccc(-n2c(C)nc3c(cnn3-c3ccccc3C)c2=O)cc1", "Potency": "inactive"}, {"smiles": "CCOC(=O)Cn1c(N)c(C(=O)OC)sc1=S", "Potency": "inactive"}, {"smiles": "O=C(NCc1cccs1)C1CCN(S(=O)(=O)c2ccc3c(c2)OCCO3)CC1", "Potency": "inactive"}, {"smiles": "CC(C)NC(=O)N1CC[C@@]2(CCCN(C(=O)c3cccn3C)C2)C1", "Potency": "inactive"}, {"smiles": "COc1cc(C2C(C(=O)Nc3ccccc3OC)=C(C)Nc3ncnn32)ccc1O", "note": "(centres undefined)", "Potency": "3.98 µM [single pt active] (active)"}, {"smiles": "O=C(Cc1ccccc1)n1nc(-c2ccccc2)nc1NCc1ccco1", "Potency": "3.98 µM [single pt active] (active)"}, {"smiles": "COc1ccc2oc(=O)c(C(=O)O)cc2c1", "Potency": "inactive"}, {"smiles": "CCOC(=O)c1c(NC(=O)CCC(=O)NCc2ccco2)sc2c1CCCC2", "Potency": "inactive"}, {"smiles": "C=C(C)Cn1c(SCC(=O)NCc2ccco2)nc2sc3c(c2c1=O)CCC3", "Potency": "inactive"}, {"smiles": "CC(C)[C@H](CO)Nc1nc(Nc2cc(N)cc(Cl)c2)c2ncn(C(C)C)c2n1", "Potency": "inactive"}]}]}
